Laboratory results published in PubChem BioAssay (NCI).
The panel holds about 79,000 compounds, 15% with a hit somewhere; the sample as a whole holds those more often. Calls of active or inactive are those of the source. No stated cut-off is given here; in the data, active means growth inhibition above about 70%; inactive means the rest.

Key:
[1] = NCI Yeast Anticancer Drug Screen. Data for the rad52 strain (AID 147);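 further: 0% = growth of vehicle-treated control cultures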; details: S. cerevisiae rad52 mutant growth inhibition, hits give high values
Summary of the method: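 Vehicle-treated cultures served as the reference for growth inhibition of compound-exposed yeast bearing a DNA repair mutation.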

[2] = NCI Yeast Anticancer Drug Screen. Data for the wt1 strain (AID 149);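 further: 0% = growth of vehicle-treated wt1 cultures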; details: S. cerevisiae wt1 strain (SPY 50644) growth inhibition, hits give high values
Summary of the method: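 Measured: growth of wt1 yeast under compound versus vehicle treatment, reported as inhibition.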

[3] = NCI Yeast Anticancer Drug Screen. Data for the rad50EPP+ strain (AID 151);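 further: 0% = growth of vehicle-treated control cultures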; details: S. cerevisiae rad50 mutant strain, hits give high values
Summary of the method: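 In this screen, rad50EPP+ yeast were exposed to compounds. Growth inhibition was scored against vehicle-treated controls.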

[4] = NCI Yeast Anticancer Drug Screen. Data for the mgt1 strain (AID 153); details: S. cerevisiae mgt1 mutant growth inhibition, hits give high values
Summary of the method: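 mgt1 strain exposed; growth vs vehicle control recorded as inhibition.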

[5] = NCI Yeast Anticancer Drug Screen. Data for the rad50 strain (AID 155);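 further: 0% = growth of vehicle-only cultures of the same strain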; details: S. cerevisiae rad50 strain growth inhibition, hits give high values
Summary of the method: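 Growth of the mutant yeast was measured after compound exposure and referenced to vehicle-treated cultures.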

[6] = NCI Yeast Anticancer Drug Screen. Data for the mec2-1 strain (AID 157); details: S. cerevisiae mec2-1 strain, hits give high values
Summary of the method: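 Vehicle-treated cultures served as reference for growth inhibition of compound-exposed mec2-1 yeast.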

[7] = NCI Yeast Anticancer Drug Screen. Data for the sgs1 mgt1 strain (AID 161);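 further: 0% = growth of cultures given vehicle only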; details: S. cerevisiae sgs1 mgt1 strain, at 50.0 µM, hits give high values
Summary of the method: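 Genetically altered yeast, compound exposure, growth inhibition relative to vehicle.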

[8] = NCI Yeast Anticancer Drug Screen. Data for the cln2 rad14 strain (AID 165);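 further: 0% = growth equal to vehicle treated cultures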; details: S. cerevisiae cln2 rad14 strain, at 50.0 µM, hits give high values
Summary of the method: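 Each compound was tested on cln2 rad14 yeast. Inhibition of growth was calculated against vehicle-exposed controls.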

[9] = NCI Yeast Anticancer Drug Screen. Data for the bub3 strain (AID 167); details: S. cerevisiae bub3 mutant strain, hits give high values
Summary of the method: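 Whole-cell yeast assay. The mutant strain was incubated with compounds, and growth inhibition was determined by comparison with vehicle-treated cells.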

[10] = NCI Yeast Anticancer Drug Screen. Data for the wt2 strain (AID 169);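 further: 0% = growth of vehicle-treated yeast cultures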; details: S. cerevisiae wt2 strain growth inhibition, hits give high values
Summary of the method: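 Inhibition of yeast growth was determined after compound treatment, normalised to controls receiving only vehicle.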

[11] = NCI Yeast Anticancer Drug Screen. Data for the mlh1 strain (AID 171);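 further: 0% = growth of vehicle-treated control cultures of the same strain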; details: S. cerevisiae mlh1 strain growth inhibition, hits give high values
Summary of the method: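 Vehicle-normalised growth inhibition of a repair- or checkpoint-altered yeast strain following compound treatment.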

[12] = NCI Yeast Anticancer Drug Screen. Data for the sgs1 strain (AID 173);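 further: 0% = growth of vehicle-only control cultures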; details: S. cerevisiae sgs1 mutant, hits give high values
Summary of the method: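 Screen format: yeast with repair or checkpoint alterations, compound exposure, growth read relative to vehicle.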

[13] = NCI Yeast Anticancer Drug Screen. Data for the mlh1 rad18 strain (AID 175); details: S. cerevisiae mlh1 rad18 strain growth inhibition; at 50.0 µM; hits give high values
Summary of the method: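 Vehicle-treated cultures served as the reference for growth inhibition in a yeast strain carrying DNA damage repair alterations exposed to each compound.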

[14] = NCI Yeast Anticancer Drug Screen. Data for the rad18 strain (AID 177); details: S. cerevisiae rad18 mutant growth inhibition, hits give high values
Summary of the method: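 Test articles were incubated with altered yeast defective in DNA damage repair. Results are given as inhibition of growth versus vehicle.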

[15] = at 5.0 µM (retest, dose inferred, filed as 0.5)
[16] = at 50.0 µM (retest, dose inferred, filed as 5.0)

Measured: growth inhibition

O=NN(CCCl)C(=O)NCCCl
inactive: [1]; at 1.2 µM 0% | [1]; at 3.7 µM 1% | [1]; at 11.0 µM 6% | [1]; at 33.0 µM 13% | [1]; at 100.0 µM 51% | [2]; at 1.2 µM -1% | [2]; at 3.7 µM -2% | [2]; at 11.0 µM -1% | [2]; at 33.0 µM 0% | [2]; at 100.0 µM -16% | [3]; at 1.2 µM -3% | [3]; at 3.7 µM -1% | [3]; at 11.0 µM 5% | [3]; at 33.0 µM 30% | [4]; at 1.2 µM -3% | [4]; at 3.7 µM -2% | [4]; at 11.0 µM 0% | [4]; at 33.0 µM 2% | [4]; at 100.0 µM 3% | [5]; at 1.2 µM 0% | [5]; at 3.7 µM 0% | [5]; at 11.0 µM 6% | [5]; at 33.0 µM 15% | [5]; at 50.0 µM 35.6% | [5]; at 100.0 µM 53% | [6]; at 1.2 µM -2% | [6]; at 3.7 µM 0% | [6]; at 11.0 µM 1% | [6]; at 33.0 µM 4% | [6]; at 50.0 µM -4.3% | [6]; at 100.0 µM 15% | [7] 6.75% | [8] 2.3% | [9]; at 1.2 µM 2% | [9]; at 3.7 µM -2% | [9]; at 11.0 µM 0% | [9]; at 33.0 µM -6% | [9]; at 50.0 µM -10.8% | [9]; at 100.0 µM 3% | [10]; at 1.2 µM -3% | [10]; at 3.7 µM -3% | [10]; at 11.0 µM -3% | [10]; at 33.0 µM 0% | [10]; at 100.0 µM 3% | [11]; at 1.2 µM -1% | [11]; at 3.7 µM -2% | [11]; at 11.0 µM -2% | [11]; at 33.0 µM 1% | [11]; at 100.0 µM 8% | [12]; at 1.2 µM -2% | [12]; at 3.7 µM -1% | [12]; at 11.0 µM 1% | [12]; at 33.0 µM 10% | [12]; at 100.0 µM 33% | [13] 43% | [14]; at 1.2 µM 4% | [14]; at 3.7 µM 13% | [14]; at 11.0 µM 45%
active: [3]; at 100.0 µM 76% | [14]; at 33.0 µM 85% | [14]; at 100.0 µM 94%

Oc1ccc(Br)cc1C=NC1CCCCC1
active: [1]; at 33.0 µM 95% | [1]; at 100.0 µM 98% | [2]; at 33.0 µM 91% | [2]; at 100.0 µM 99% | [3]; at 33.0 µM 74% | [3]; at 100.0 µM 93% | [5]; at 33.0 µM 97% | [5]; at 50.0 µM 78.9% | [5]; at 100.0 µM 97% | [6]; at 33.0 µM 94% | [6]; at 50.0 µM 88.5%
inactive: [1]; at 1.2 µM 0% | [1]; at 3.7 µM 15% | [1]; at 11.0 µM 35% | [2]; at 1.2 µM -24% | [2]; at 3.7 µM -18% | [2]; at 11.0 µM 6% | [3]; at 1.2 µM 3% | [3]; at 3.7 µM 12% | [3]; at 11.0 µM 35% | [5]; at 1.2 µM -14% | [5]; at 3.7 µM -18% | [5]; [15] 44% | [5]; at 11.0 µM 49% | [5]; [16] 45% | [6]; at 1.2 µM -24% | [6]; at 3.7 µM -21% | [6]; [15] 47% | [6]; at 11.0 µM 11% | [6]; [16] 60%
